# In the supplement of paper PMC10681739:
# What was measured:
# ETS1 [1] = target: T1, ETS1 (UniProt P14921); assay: ETS1 binding intensity (PBM fluorescence), ETS1 alone (arbitrary fluorescence units); higher = stronger binding; conditions: ETS1 concentration 1 nM; RUNX1 concentration 0 nM
# T1 sequence: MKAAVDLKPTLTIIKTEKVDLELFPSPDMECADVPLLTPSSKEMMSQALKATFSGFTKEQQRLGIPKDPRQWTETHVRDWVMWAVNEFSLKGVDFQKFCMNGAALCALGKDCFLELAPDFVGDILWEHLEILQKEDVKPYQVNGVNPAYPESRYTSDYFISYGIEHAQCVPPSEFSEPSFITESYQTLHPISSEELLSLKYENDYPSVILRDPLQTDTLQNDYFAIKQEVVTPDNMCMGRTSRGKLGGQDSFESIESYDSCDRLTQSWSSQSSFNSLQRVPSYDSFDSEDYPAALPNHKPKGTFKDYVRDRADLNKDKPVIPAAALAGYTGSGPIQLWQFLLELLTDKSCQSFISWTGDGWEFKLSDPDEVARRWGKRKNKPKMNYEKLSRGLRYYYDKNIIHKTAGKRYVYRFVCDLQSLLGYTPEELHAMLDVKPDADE
# RUNX1 [2] = target: RUNX1 (UniProt Q01196); assay: RUNX1 binding intensity (PBM fluorescence), RUNX1 alone (arbitrary fluorescence units); higher = stronger binding; conditions: RUNX1 concentration 2 nM; ETS1 concentration 0 nM
# Experimental: (§1)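 Cooperative gcPBM on 36-bp genomic probes with neighbouring ETS1 and RUNX1 sites. Recombinant human RUNX1 (2 nM) was incubated alone or with ETS1 (25 nM) and detected with anti-RUNX1 antibody plus Alexa488 secondary. Values are medians over 4 replicate spots; the RUNX1+ETS1 data were normalised to the RUNX1-only data. The probes sit in constant array flanks that are not printed.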
# ETS1 [3] = target: T1, ETS1; assay: ETS1 binding intensity (PBM fluorescence) in presence of RUNX1, normalised to ETS1-only experiment (arbitrary fluorescence units); higher = stronger binding; conditions: ETS1 concentration 1 nM; RUNX1 concentration 25 nM
# RUNX1 [4] = target: RUNX1 (UniProt Q01196); assay: RUNX1 binding intensity (PBM fluorescence) in presence of ETS1, normalised to RUNX1-only experiment (arbitrary fluorescence units); higher = stronger binding; conditions: RUNX1 concentration 2 nM; ETS1 concentration 25 nM
# Experimental: as §1
# 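Throughout, for RUNX1 binding intensity (PBM fluorescence) in presence of ETS1, normalised to RUNX1-only experiment: Full-length recombinant human ETS1 or RUNX1 bound to double-stranded 36-bp genomic probes on microarrays, detected by protein-specific primary antibody and Alexa488 secondary, spot fluorescence as median of four replicate spots.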
# 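Throughout, for RUNX1 binding intensity (PBM fluorescence), RUNX1 alone: Full-length recombinant human RUNX1 bound to double-stranded 36-bp genomic probes on a high-density microarray, scored as Alexa488 fluorescence per spot via anti-RUNX1 antibody, median of four replicate spots.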
# Sequence of RUNX1 (Q01196 whole entry): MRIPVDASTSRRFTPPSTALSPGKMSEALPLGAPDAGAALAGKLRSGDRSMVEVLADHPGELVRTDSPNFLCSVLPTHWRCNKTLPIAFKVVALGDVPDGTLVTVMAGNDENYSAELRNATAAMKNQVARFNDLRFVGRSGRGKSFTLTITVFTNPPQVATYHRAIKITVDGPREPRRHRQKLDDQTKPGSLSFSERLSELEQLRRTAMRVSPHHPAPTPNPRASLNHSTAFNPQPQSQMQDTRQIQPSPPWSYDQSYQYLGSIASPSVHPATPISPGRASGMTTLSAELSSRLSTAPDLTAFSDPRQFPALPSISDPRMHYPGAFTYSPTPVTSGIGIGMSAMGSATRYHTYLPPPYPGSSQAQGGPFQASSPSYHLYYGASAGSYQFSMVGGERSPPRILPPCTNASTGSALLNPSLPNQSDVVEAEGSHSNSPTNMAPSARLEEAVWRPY
Sequence,ETS1 binding intensity (ETS1 [1]),RUNX1 binding intensity (RUNX1 [2]),ETS1 binding intensity (ETS1 [3]),RUNX1 binding intensity (RUNX1 [4])
GCCCGCCCCGGAAGTGCAAACTGTGTGGTCTGGCAG,3980,867,7090,1330
AGGAGTGTCACTTCCTCTTTCCTCACCACAGCCTCC,1100,1040,1440,1890
TTGGTCAGGATGTGGCTGAAGAAGCCACAAGAAAAA,796,769,943,1130
GCGGCGAACCGGACGCCCCAACCACCCGCCCCCCAC,1710,987,1470,1060
CCGAGCTTAACGACATCCTGCGGCTCAGCGTGGAGG,435,792,471,1190
GGCTCGGTGCTGCTTCCTGTGTGGTCAGGATCACAG,1870,846,4270,1790
GCCCCCGGAAGCTGTCGCCCCGTGCGGTGTGTGCTG,1600,787,2000,1330
ATGGCGAAGCAGGATGCCCTCAACCCACATACGGCA,638,1010,927,1000
ACCTTCGCCGGATGCTGTGGCTGAAACCACAGCATT,2480,994,13300,1980
GGTTCATTTCCTTTTCCTCCTTGTGGTATAAAAGAG,697,1210,985,2890
TGCAGTCTCAACTTCCTGCGGTCAAGTGATCCTTCA,654,3750,1410,6540
CAGATTCCCGGAAAGGGGGACATGTAGCCGCAAAAG,509,815,1990,1040
CCAGTACCCCACTTCCTGACCAAACCACAAAGGTCA,635,2980,2450,8080
GGCATTCACTTCCGGTCTGGGGCCTGCGGCGGCGGC,18600,793,19400,2260
TGGAGTGGAGGAAGTGGTGTTACCACAGCTCAGAGG,1050,726,2680,1230
AGGCCGCTTCCTCCCACATGAAACCGCAGGCTTCGG,374,3590,1590,10900
GTGGATTTCACATCCTGTCCTAGCGGTATGTTTGTC,1470,783,1610,1750
CCCCACATCCGGGGGCCGGGGCCGGGCTGTGGGCTT,524,739,516,2140
TCCGGAAGTCGGAGGAACACCCCAGCCGCCGCAGCC,1840,751,2010,988
GGAGGAAGAGGAGGATGTGGTGAGCCGCTCCCCGCC,923,782,1870,1260
GTGGCCTCTTCAACAGGAAACCACAATATTTTTGTT,4610,1410,10500,2710

Sequence,ETS1 binding intensity (ETS1 [1]),RUNX1 binding intensity (RUNX1 [2]),ETS1 binding intensity (ETS1 [3]),RUNX1 binding intensity (RUNX1 [4])
AGGCTGTGGCGGAAGTGGTCGCGTTACCGCTTGTTT,6340,712,12100,3760
TGCGAGCACCCGGAAGCCGCTTGCGGGCTCCCGGAG,2840,701,5620,999
TGGTGCCAAACATCCGCTAGCCACAGAAAAACCGAC,778,826,1170,1640
ACGTTTCGGGGTTTCCGGGCCAGCGGTTTCGGGCGC,702,937,1140,2050
TTTGTCATATCAACAGGATGTGGTTCTCCCCTGGTT,6920,905,10700,1530
CAGAGAGAGGCCACATCCCTGTGGTCACACATACCC,428,980,590,1030
ACAGCTCACACAGGAAATACAAACCTCAAAAAGCAA,2600,1070,7480,1670
AGATGCAAACACAGGAAACTTGTGGTCTATGCTGCT,1800,803,7450,1160
TATCACATCCTGCCGGACAAAAAGGCCAAACCACCT,536,919,473,1850
TCATATCCGGCAGGAATGGGTTTTGTGGCTTTGTGC,752,1670,1400,3620
GCTTCTTCCGGCCGGGCCGAGAGGTGGTTACATTCG,683,792,700,1940
CTGGAGAGGATGTGGCCCCAGTGTGGTTCTGTAACT,610,837,776,1170
GTTTCTCTGGCCAGGAAATTGAGGTTTCTGTTAGTC,2010,851,3260,1660
ATACAGACACAGGAAGTTGTGGGGAGTGCAAAAGCC,5090,798,5680,1530
CACCCATAGCACCCCGGAAACCACCTCCACCACCTG,1890,1390,2240,2020
GCCCAGGAAGTGGGTACAAAATGAGCCACAAGACCT,616,768,839,1610
TGTGCTGACTACAGGATGCTGTGGTTAGTCAGGTTG,1690,809,13800,1720
AACTAGGCTTTTCTTTCCTGTGGTCCTTAAGGAGGC,461,929,329,1020
AGAAGGAACTACACAGGAAACCCACTGCCTCGATGG,2430,691,1640,865
ATGTTAACATCCTGCCATGAAAACCGCAAGAAGGGC,680,19000,3730,26000
